# Laboratory results taken from PubChem BioAssay (NCATS).
# Values joined by “and” are separate entries in the source; they are usually repeats but may differ in a detail not shown here. Equal entries are not always repeated. A number with no mark means an inactive call. Records with an inconclusive call do not appear. Entries that show only a call come without a potency. Active and inactive are the calls of the source. Unless noted, calls follow the shape of the dose curve; as a rule, active = well fitted curve in the direction sought with a large enough effect; inconclusive = small, poorly fitted or top-dose-only effect, or another doubt; inactive = no such curve, though single readings can be large; an effect the other way counts as inactive or inconclusive.
# Legend:
# [1] = Cellular Toxicity (caspase-3) HepG2 (AID 654);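 also: cells exposed to compound for 16 hours before reading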
# How it was run: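 Caspase 3/7 activation is measured as a luminescence increase (aminoluciferin substrate) after 16 h compound exposure of human hepatocarcinoma HepG2 cells. AC50 values are Hill fits, scaled between DMSO baseline and 100 uM tamoxifen stimulation.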
# [2] = Cellular Toxicity (caspase-3) Jurkat (AID 655); settings: Jurkat caspase-3 activation, luminescence, DMSO = 0%, tamoxifen = 100%; at 92.2 µM (top of the series);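 also: cells exposed to compound for 16 h at 37 °C before reading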
# How it was run: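 Luminescent caspase-3/7 readout (aminoluciferin substrate cleavage) in human T-cell leukemia Jurkat cells after 16 hr compound exposure. Concentration-response normalized to DMSO and 100 uM tamoxifen; AC50 by standard Hill equation.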
# [3] = Cellular Toxicity (caspase-3) HUV-EC-C (AID 656); also: potency is read from the fitted curve at half-maximal effect
# How it was run: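 Luminescent caspase-3/7 activation (aminoluciferin substrate cleavage) in HUV-EC-C cells after 16 hr compound exposure, 37°C. Signal normalized to DMSO basal and 100 uM tamoxifen as 100%; AC50 from concentration-response fitted with the Hill equation.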
# [4] = Cellular Toxicity (caspase-3) SHSY5Y (AID 657);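 also: cells exposed to compound for 16 hours at 37 °C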
# How it was run: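 Luminescent caspase-3/7 readout (aminoluciferin release) in SH-SY5Y cells after 16 h compound exposure in complete medium. Activity scaled between DMSO basal and 10 uM staurosporine as 100%; concentration-response fitted to Hill equation for AC50.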
# [5] = Cellular Toxicity (caspase-3) BJ (AID 658);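 also: cells exposed to compound for 16 hours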
# How it was run: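 Plated BJ cells (1000/well) rested 5 hr, received compound for 16 hr at 37 °C, then Caspase-Glo 3/7 reagent for 1 hr at room temperature before luminescence reading.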
# [6] = Cellular Toxicity (caspase-3) MRC-5 (AID 659)
# How it was run: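 Apoptosis readout in MRC-5 cells: luciferase light generated after caspase 3/7 cleaves a peptide-aminoluciferin substrate, measured post 16 hr compound incubation at 37 °C.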
# [7] = Cellular Toxicity (caspase-3) Mesangial (AID 660);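 also: combined caspase 3 and 7 activity read by Caspase-Glo luminescence; cells exposed to compound for 16 h before the caspase read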
# How it was run: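 Caspase 3/7 activation measured by Caspase-Glo 3/7 luminescence (20 min, room temperature) following 16 h exposure of mesangial cells (1000/well); AC50 from Hill-equation fit, normalized to DMSO and 100 uM tamoxifen.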
# [8] = Cellular Toxicity (caspase-3) SK-N-SH (AID 661);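 also: cells exposed to compound for 16 hours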
# How it was run: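 Caspase 3/7 activation was read by luminogenic substrate cleavage after 16 hour treatment of SK-N-SH cells. Signal was scaled between DMSO and 10 uM staurosporine, and concentration-response data were fitted with the Hill equation for AC50.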
# [9] = Cellular Toxicity (caspase-3) H-4-II-E (AID 663);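 also: cells exposed to compound for 16 hr before readout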
# How it was run: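 Caspase 3/7 activation measured in H-4-II-E cells in complete culture medium after 16 hr treatment at 37 °C, using luciferase-coupled substrate readout; AC50 values come from Hill-equation fits of normalized concentration-response data.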
# [10] = Cellular Toxicity (caspase-3) Hek293 (AID 664);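 also: cells exposed to compound for 16 h at 37 °C before readout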
# How it was run: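 Concentration-response qHTS: caspase 3/7 activation measured by luminescent aminoluciferin substrate cleavage after 16 h compound exposure of Hek 293 cells. AC50 from Hill equation, with DMSO as basal and 100 uM tamoxifen as 100%.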
# [11] = Cellular Toxicity (caspase-3) N2a (AID 665);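 also: compound exposure lasted 16 h at 37 °C before readout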
# How it was run: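 Caspase-3/7 activation measured as luminescence from Caspase-Glo reagent (1 h, room temperature) after 16 h compound exposure of mouse N2a cells. AC50 values from Hill-equation concentration-response, scaled between DMSO and 10 uM staurosporine.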
# [12] = Cellular Toxicity (caspase-3) NIH 3T3 (AID 666)
# How it was run: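 Caspase-Glo 3/7 luminescence reported caspase activation in 1000 NIH 3T3 cells/well after 16 h compound exposure at 37 C. DMSO set basal and 100 uM tamoxifen set 100% stimulation; concentration-response modeled with the Hill equation for AC50.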
# [13] = Cellular Toxicity (caspase-3) Renal Proximal Tubule (AID 667);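 also: cells exposed to compound for 16 hours at 37 °C before detection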
# How it was run: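 Luminescent caspase 3/7 signal from peptide-aminoluciferin cleavage measures apoptosis in freshly isolated rat kidney proximal tubule cells after 16 h compound exposure. Concentration-response data are normalized to DMSO and 10 uM staurosporine, and AC50 values come from Hill equation fits.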
# [14] = target: Cytochrome P450 3A4 (Homo sapiens) (UniProt P08684); test: qHTS Assay for Activators of Cytochrome P450 3A4 (AID 885); also: nearly all actives have a fitted effect of over 65% in size
# How it was run: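 Luminescent readout of luciferin formed from 25 uM Luciferin-PPXE (KM level) by 20 nM CYP3A4 in 200 mM KPO4, with 60 min NADPH-driven reaction at room temperature after 10 min compound exposure. Ketoconazole (57 uM) defined 100% inhibition.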
# [15] = target: 3',5'-cyclic-AMP phosphodiesterase 4B (Homo sapiens) (UniProt Q07343); test: qHTS Assay for Inhibitors of PDE-IV (AID 607; active = well fitted activation curve with a large enough effect in the main read-out, with a control signal flat, not every such curve was filed as active)
# How it was run: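 Cell-based read-out of cAMP via a modified cyclic nucleotide-gated channel and membrane potential dye (535/590 nm) in HEK293 cells expressing PDE4 endogenously. Compounds tested up to 22.9 uM final; 100 uM RO 20-1724 reference.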
# [16] = target: Guanine nucleotide-binding protein G(i) subunit alpha-1 (Homo sapiens) (UniProt P63096); test: qHTS Assay for Inhibitors of RGS12 GoLoco Motif Activity (Green Fluorophore) (AID 879);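 also: negative values mean loss of peptide binding seen as reduced polarization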
# How it was run: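 A drop in FITC polarization marked displacement of the FITC-tagged RGS12 GoLoco peptide (10 nM) from Gαi1 (50 nM). Compounds were incubated 10 min at room temperature in Tris pH 7.5 buffer containing 150 mM NaCl, 0.1 mM GDP and 0.05% NP40; unlabeled peptide titration served as control.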
# [17] = target: Cytochrome P450 2C9 (Homo sapiens) (UniProt P11712); test: qHTS Assay for Inhibitors and Substrates of Cytochrome P450 2C9 (AID 883); also: nearly all actives have a fitted effect of over 60% in size
# How it was run: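 CYP2C9 deoxyluciferin hydroxylation, 37C, 60 min with NADPH regeneration; 10nM enzyme, 100uM Luciferin-H (KM). Glo detection reagent stopped reaction; luminescence normalized to sulphaphenazole (57uM) full inhibition.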
# [18] = target: Cytochrome P450 3A4 (Homo sapiens) (UniProt P08684); test: qHTS Assay for Inhibitors and Substrates of Cytochrome P450 3A4 (AID 884); also: nearly all actives have a fitted effect of over 50% in size; also: potency is read from the fitted curve at half-maximal effect
# How it was run: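 Luminescent readout of luciferin produced by CYP3A4 (20 nM) dealkylation of Luciferin-PPXE, 25 uM (its KM). NADPH-driven reaction ran 60 min at RT after 10 min compound preincubation; data scaled to 57 uM ketoconazole as 100% inhibition.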
# [19] = target: Cytochrome P450 2D6 (Homo sapiens) (UniProt P10635); test: qHTS Assay for Inhibitors and Substrates of Cytochrome P450 2D6 (AID 891); also: nearly all actives have a fitted effect of over 60% in size; also: potency is read from the fitted curve at half-maximal effect
# How it was run: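 Luminescent read-out of luciferin formed by 5 nM human CYP2D6 demethylating 30 uM Luciferin-ME EGE (Km level) over 60 min at room temperature after NADPH regeneration addition. Data normalized to full inhibition by 1.43 uM quinidine.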
# [20] = qHTS Assay for Identification of Small Molecule Antagonists for NFkB Signaling Pathway (AID 895; active = well fitted inhibition curve with a large enough effect in the signal ratio, with a control signal flat, not every such curve was filed as active; the % refers to the signal ratio; also: potency is read from the fitted curve at half-maximal effect)
# How it was run: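 NFkB-bla ME-180 cervical carcinoma cells with beta-lactamase reporter under NFkB response element; compounds added, then TNF alpha at 10 pM final (EC50), 5 h at 37 C. LiveBLAzer substrate 2 h, room temperature; emission 460/530 nm at 405 nm excitation.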
# 3',5'-cyclic-AMP phosphodiesterase 4B (Homo sapiens), sequence (Q07343 whole entry, looked up): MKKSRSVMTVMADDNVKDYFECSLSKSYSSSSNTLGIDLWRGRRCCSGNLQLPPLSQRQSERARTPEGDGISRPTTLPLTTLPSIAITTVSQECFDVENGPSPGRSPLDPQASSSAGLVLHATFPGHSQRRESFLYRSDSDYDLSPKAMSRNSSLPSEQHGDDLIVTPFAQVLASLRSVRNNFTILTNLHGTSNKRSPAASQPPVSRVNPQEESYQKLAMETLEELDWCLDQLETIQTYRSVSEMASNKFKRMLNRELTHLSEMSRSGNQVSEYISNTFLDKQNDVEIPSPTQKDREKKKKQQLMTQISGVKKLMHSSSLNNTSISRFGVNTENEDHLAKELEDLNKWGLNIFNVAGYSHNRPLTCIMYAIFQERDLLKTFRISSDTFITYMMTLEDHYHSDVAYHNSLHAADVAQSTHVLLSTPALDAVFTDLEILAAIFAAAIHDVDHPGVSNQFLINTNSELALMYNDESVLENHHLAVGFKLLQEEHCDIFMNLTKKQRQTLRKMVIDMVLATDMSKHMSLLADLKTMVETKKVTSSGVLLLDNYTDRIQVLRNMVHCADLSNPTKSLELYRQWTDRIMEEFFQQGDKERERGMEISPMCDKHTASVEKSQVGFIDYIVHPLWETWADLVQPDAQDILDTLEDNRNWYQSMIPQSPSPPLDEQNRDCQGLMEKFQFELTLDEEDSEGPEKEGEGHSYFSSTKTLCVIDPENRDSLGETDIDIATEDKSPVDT
# Cytochrome P450 3A4 (Homo sapiens), sequence (P08684 whole entry, looked up): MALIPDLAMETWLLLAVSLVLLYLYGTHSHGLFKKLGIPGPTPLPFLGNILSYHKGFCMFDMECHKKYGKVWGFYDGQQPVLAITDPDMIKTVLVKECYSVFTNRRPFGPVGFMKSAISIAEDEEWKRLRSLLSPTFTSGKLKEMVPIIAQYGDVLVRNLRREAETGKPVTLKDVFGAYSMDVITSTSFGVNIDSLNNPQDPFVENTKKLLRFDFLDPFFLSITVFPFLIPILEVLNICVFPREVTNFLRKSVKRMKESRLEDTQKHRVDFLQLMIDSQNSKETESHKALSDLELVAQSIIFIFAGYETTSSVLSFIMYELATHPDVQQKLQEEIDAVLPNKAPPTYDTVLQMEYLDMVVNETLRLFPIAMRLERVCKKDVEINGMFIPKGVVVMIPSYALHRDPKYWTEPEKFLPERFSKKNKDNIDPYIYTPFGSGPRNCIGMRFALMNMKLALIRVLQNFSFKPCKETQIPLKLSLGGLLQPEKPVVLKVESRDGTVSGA
# Cytochrome P450 2D6 (Homo sapiens), sequence (P10635 whole entry, looked up): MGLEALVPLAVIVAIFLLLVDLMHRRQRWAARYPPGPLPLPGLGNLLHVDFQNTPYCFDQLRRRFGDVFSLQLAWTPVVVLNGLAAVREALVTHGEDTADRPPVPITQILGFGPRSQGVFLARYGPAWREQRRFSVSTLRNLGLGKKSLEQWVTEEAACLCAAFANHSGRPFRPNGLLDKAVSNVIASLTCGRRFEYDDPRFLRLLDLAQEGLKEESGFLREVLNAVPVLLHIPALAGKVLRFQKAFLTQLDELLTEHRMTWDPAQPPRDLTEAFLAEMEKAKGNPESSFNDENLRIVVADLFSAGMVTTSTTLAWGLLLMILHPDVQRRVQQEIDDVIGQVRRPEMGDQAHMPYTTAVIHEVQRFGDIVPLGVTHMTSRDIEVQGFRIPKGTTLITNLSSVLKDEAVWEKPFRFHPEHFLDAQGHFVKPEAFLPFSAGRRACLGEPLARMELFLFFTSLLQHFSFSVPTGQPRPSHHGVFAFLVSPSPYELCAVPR
# Guanine nucleotide-binding protein G(i) subunit alpha-1 (Homo sapiens), sequence (P63096 whole entry, looked up): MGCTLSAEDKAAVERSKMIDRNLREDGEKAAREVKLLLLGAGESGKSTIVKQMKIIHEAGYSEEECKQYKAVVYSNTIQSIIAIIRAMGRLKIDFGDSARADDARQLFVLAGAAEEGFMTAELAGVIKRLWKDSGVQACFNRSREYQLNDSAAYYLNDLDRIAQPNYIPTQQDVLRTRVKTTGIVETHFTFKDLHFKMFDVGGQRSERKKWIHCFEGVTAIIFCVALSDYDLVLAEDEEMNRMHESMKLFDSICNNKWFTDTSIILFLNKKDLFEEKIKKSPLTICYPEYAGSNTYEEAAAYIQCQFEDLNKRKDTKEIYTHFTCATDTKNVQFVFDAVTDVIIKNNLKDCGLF
# Cytochrome P450 2C9 (Homo sapiens), sequence (P11712 whole entry, looked up): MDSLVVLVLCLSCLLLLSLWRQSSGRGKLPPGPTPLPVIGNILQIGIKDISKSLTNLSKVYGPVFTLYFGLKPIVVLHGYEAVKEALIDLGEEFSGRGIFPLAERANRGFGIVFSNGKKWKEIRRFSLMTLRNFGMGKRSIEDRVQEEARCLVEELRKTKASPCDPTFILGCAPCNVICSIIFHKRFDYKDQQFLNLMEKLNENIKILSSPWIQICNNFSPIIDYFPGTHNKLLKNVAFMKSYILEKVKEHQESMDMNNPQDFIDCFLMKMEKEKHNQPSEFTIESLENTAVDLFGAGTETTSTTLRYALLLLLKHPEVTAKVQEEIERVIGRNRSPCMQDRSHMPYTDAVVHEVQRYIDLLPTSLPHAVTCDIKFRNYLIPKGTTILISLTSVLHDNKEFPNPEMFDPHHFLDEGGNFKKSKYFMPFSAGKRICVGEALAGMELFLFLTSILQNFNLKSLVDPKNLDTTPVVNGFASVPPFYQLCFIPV
compound,measurement,setting,value
CCOC(=O)CC(SP(=S)(OC)OC)C(=O)OCC (stereo not drawn),outcome,[1],inactive
same,caspase-3 activation,[2],-0.413%
same,Potency,[3],inactive
same,outcome,[4],inactive
same,outcome,[5],inactive
same,outcome,[6],inactive
same,outcome,[7],inactive
same,outcome,[8],inactive
same,outcome,[9],inactive
same,outcome,[10],inactive
same,outcome,[11],inactive
same,outcome,[12],inactive
same,outcome,[13],inactive
same,outcome,[14],inactive
O=C(O)CCCc1ccc(N(CCCl)CCCl)cc1,outcome,[15],inactive
same,caspase-3 activation,[2],96.5% (active)
same,Potency,[3],inactive
same,outcome,[5],inactive
same,outcome,[6],inactive
same,outcome,[7],inactive
same,outcome,[9],inactive
same,outcome,[10],inactive
same,outcome,[11],inactive
same,outcome,[12],inactive
same,outcome,[13],inactive
same,outcome,[16],inactive
same,outcome,[17],inactive
same,Potency,[18],inactive
same,Potency,[19],inactive
same,Potency,[20],8.91 µM (active)
Nc1ccccc1C(=O)O,outcome,[1],inactive
same,caspase-3 activation,[2],-0.541%
same,Potency,[3],inactive
same,outcome,[4],inactive
same,outcome,[5],inactive
same,outcome,[6],inactive
same,outcome,[7],inactive
same,outcome,[8],inactive
same,outcome,[9],inactive
same,outcome,[10],inactive
same,outcome,[11],inactive
same,outcome,[12],inactive
same,outcome,[13],inactive
same,Potency,[18],inactive
CCCC(C)(COC(N)=O)COC(N)=O,outcome,[1],inactive
same,caspase-3 activation,[2],0.151%
same,Potency,[3],inactive
same,outcome,[4],inactive
same,outcome,[5],inactive
same,outcome,[6],inactive
same,outcome,[7],inactive
same,outcome,[8],inactive
same,outcome,[9],inactive
same,outcome,[10],inactive
same,outcome,[11],inactive
same,outcome,[12],inactive
same,outcome,[13],inactive
same,Potency,[18],inactive
Clc1ccc(C(c2ccc(Cl)cc2)C(Cl)(Cl)Cl)cc1,outcome,[1],inactive
same,caspase-3 activation,[2],7.14%
same,Potency,[3],50.1 µM (active)
same,outcome,[4],inactive
same,outcome,[5],inactive
same,outcome,[6],inactive
same,outcome,[7],inactive
same,outcome,[8],inactive
same,outcome,[9],inactive
same,outcome,[11],inactive
same,outcome,[12],inactive
same,outcome,[13],inactive
same,Potency,[18],inactive
COC(=O)C(c1ccccc1)C1CCCCN1 (stereo not drawn),outcome,[1],inactive
same,caspase-3 activation,[2],0.101%
same,Potency,[3],inactive
same,outcome,[4],inactive
same,outcome,[5],inactive
same,outcome,[6],inactive
same,outcome,[7],inactive
same,outcome,[8],inactive
same,outcome,[9],inactive
same,outcome,[10],inactive
same,outcome,[11],inactive
same,outcome,[12],inactive
same,outcome,[13],inactive
same,Potency,[18],inactive
COc1cc(OC)c(OC)cc1C=O,outcome,[1],inactive
same,caspase-3 activation,[2],1.29%
same,Potency,[3],inactive
same,outcome,[4],inactive
same,outcome,[5],inactive
same,outcome,[6],inactive
same,outcome,[7],inactive
same,outcome,[8],inactive
same,outcome,[9],inactive
same,outcome,[10],inactive
same,outcome,[11],inactive
same,outcome,[12],inactive
same,outcome,[13],inactive
same,Potency,[18],inactive
Oc1ccc(Cl)cc1,outcome,[1],inactive
same,caspase-3 activation,[2],-0.847%
same,Potency,[3],inactive
same,outcome,[4],inactive
same,outcome,[5],inactive
same,outcome,[6],inactive
same,outcome,[7],inactive
same,outcome,[8],inactive
same,outcome,[9],inactive
same,outcome,[10],inactive
same,outcome,[11],inactive
same,outcome,[12],inactive
same,outcome,[13],inactive
same,Potency,[18],inactive
COc1ccc2c(c1)C13CCCC[C@@H]1C(C2)N(C)CC3 (stereo partly drawn),outcome,[15],inactive
same,Potency,[19],3.98 µM (active)
CCOP(=S)(OCC)Oc1ccc2c(C)c(Cl)c(=O)oc2c1,outcome,[14],inactive
O=C(CCCN1CCC2(CC1)C(=O)NCN2c1ccccc1)c1ccc(F)cc1,outcome,[15],inactive
same,outcome,[16],inactive
same,outcome,[14],inactive
same,Potency,[19],2.51 µM (active) and 1.58 µM (active)
same,Potency,[20],inactive
c1ccc2c(c1)sc1ccccc12,Potency,[18],inactive
CCCCCCNC(=O)n1cc(F)c(=O)[nH]c1=O,Potency,[18],20 µM (active)
same,outcome,[14],inactive
CC(C)(C)NCC(O)c1ccccc1Cl (stereo not drawn),Potency,[18],inactive
O=C1c2ccccc2C(=O)c2ccccc21,Potency,[18],inactive
C[C@]12CCC(=O)C=C1CC[C@@H]1[C@@H]2CC[C@@]2(C)[C@H]1CC[C@]2(C)O,outcome,[1],inactive
same,caspase-3 activation,[2],22.4%
same,Potency,[3],inactive
same,outcome,[4],inactive
same,outcome,[5],inactive
same,outcome,[6],inactive
same,outcome,[7],inactive
same,outcome,[8],inactive
same,outcome,[9],inactive
same,outcome,[10],inactive
same,outcome,[11],inactive
same,outcome,[12],inactive
same,outcome,[13],inactive
same,Potency,[18],inactive
CCC1(c2ccc(N)cc2)CCC(=O)NC1=O (stereo not drawn),outcome,[14],inactive
NCCc1ccc(O)cc1,outcome,[15],inactive
same,outcome,[1],inactive
same,caspase-3 activation,[2],3.49%
same,Potency,[3],inactive
same,outcome,[4],inactive
same,outcome,[5],inactive
same,outcome,[6],inactive
same,outcome,[7],inactive
same,outcome,[8],inactive
same,outcome,[9],inactive
same,outcome,[10],inactive
same,outcome,[11],inactive
same,outcome,[13],inactive
same,outcome,[16],inactive
same,Potency,[18],inactive
C=CCN1C[C@H](C)N([C@H](c2ccc(C(=O)N(CC)CC)cc2)c2cccc(OC)c2)C[C@H]1C,outcome,[15],inactive
same,Potency,[19],1.58 µM (active)
